# According to PMC5540273 (PLoS ONE, 2017):
# System: PRKX
# Settings: concentration: 1 μM,replicates: in singlicate; n = 1
# 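Note: KINOMEscan kinase panel screen.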
row,Compound,%Inh
1,CC(C)c1nc(-c2cccc(NS(=O)(=O)c3ccccc3)c2)c(-c2ccnc(Nc3ccc4c(c3)CN(C)CC4)n2)s1 [GSK1649598],5%
2,C[C@@H](Oc1cc(-n2cnc3cc(-c4cnn(C)c4)ccc32)sc1C(N)=O)c1ccccc1Cl [GSK580432],0%
3,CCn1c(-c2nonc2N)nc2cncc(CNC3CCNCC3)c21.Cl [SB-747651],55%
4,CN1CCN(CCCNc2nccc(-c3c(-c4ccc(F)cc4)nn4cc(C(N)=O)ccc34)n2)CC1 [GW622475],8%
5,Cc1ccc(C(=O)Nc2ccc(Oc3ccc4nc(NC(=O)C5CC5)cn4c3)c(F)c2)c(=O)n1-c1ccccc1,0%
6,CC(=O)Nc1ccc(-c2cc3ncnc(SCC(=O)O)c3s2)cc1,24%
7,Cn1ccc2ncnc(Oc3ccc(NC(=O)Nc4ccnc(C(F)(F)F)c4)c(Cl)c3)c21,1%
8,NC(=O)c1ccc(-c2cc3ncnc(SCC(=O)O)c3s2)cc1,0%
9,CN(c1ccc2c(c1)nc(NCc1ccc(F)cc1)n2C)c1ccnc(Nc2ccc(CS(C)(=O)=O)cc2)n1.Cl [GW813244],0%
10,FC(F)(F)c1cc(Br)cc(Nc2nccc(-c3cnn4ncccc34)n2)c1 [GW810578],0%
11,Cn1ccc2ncnc(Oc3ccc(NC(=O)Nc4cccc(C(F)(F)F)c4)c(F)c3)c21,0%
12,CCCC(=O)Nc1n[nH]c2ncccc12 [SB-601436],0%
13,CN(c1ccccc1CNc1nc(Nc2ccc3c(c2)CC(=O)N3)ncc1C(F)(F)F)S(C)(=O)=O,17%
